A number with no mark means an inactive call. Activity calls are given as the source filed them. The call rests on the fitted dose curve; in most records, active means well fitted curve in the direction sought with a large enough effect in the repeat runs; inconclusive means weak or mixed curves; inactive means flat fitted curve, though single readings scatter.
Test: qHTS assay to test for compound auto fluorescence at 535 nm (green) in HepG2 cell free culture (AID 720686)
Conditions: Cell-free medium, green autofluorescence 485/535 nm; series mostly up to 46 µM; fluorescence, % of fluorescein control: at the top concentration
Description: U.S. Tox21 Program National Center for Advancing Translational Sciences [NCATS] NIH Chemical Genomics Center [NCGC] U.S. Environmental Protection Agency [EPA] National Institutes of Environmental Health Sciences [NIEHS] National Toxicology Program [NTP] U.S. Food and Drug Administration [FDA] Tox21 Assay Overview: Compound auto fluorescence often interferes with screening of the compound library against various biological targets and signaling pathways. Some of these compounds may have fluorophoric properties. Such properties may interfere with the assay outputs resulting in false positives and/or negatives. To decrease such complications and ensure the compound activities are relevant in terms of biological response, the Tox21 10K compound library was screened for auto fluorescence. From the fluorophores used as reporter signals in our screening assays, the auto fluorescence equivalencies of compounds against three fluorophores have been evaluated: Triamterene, Fluorescein and Rose Bengal sodium for blue, green and red fluorescence, respectively. The fluorescence intensities were measured using Excitation/Emission wavelengths at 405/460nm, 485/535nm and 540/590nm for blue, green and red labels, respectively. This assay includes the green fluorescence data.
Tox21 Assay Protocol Summary: 5 uL of culture medium (MEM containing 10% FBS) per well was dispensed into black wall/clear bottom 1536-well plates using a Multidrop Combi Dispenser (ThermoFisher Scientific, Waltham, MA). After 23 nL compound or DMSO vehicle was transferred into assay plate by a pintool work station (Kalypsys, San Diego, CA), fluorescence intensities in the assay plates were measured by an Envision (PerkinElmer, Shelton, CT) plate reader using three labels for measuring blue, green and red fluorescence at […] 460, 535 and 590nm respectively.
On the % scale 0 is the no-effect control and ±100 the full control effect.

SMILES	fluorescence, % of fluorescein control	Potency
CN(C)[C@H](Cc1ccccc1)c1ccccc1	0.0257%	
O=C(CS(=O)C(c1ccccc1)c1ccccc1)NO (stereo not given)	0.171%	
CC(C)[C@@]1(NC(=O)[C@@H]2C[C@@H]3c4cccc5[nH]cc(c45)C[C@H]3N(C)C2)O[C@@]2(O)[C@@H]3CCCN3C(=O)[C@H](Cc3ccccc3)N2C1=O		inactive
Cc1ccc2ccccc2c1C		inactive
N#CC1(N2CCCCC2)CCCCC1	-0.0323%	
CC(=O)OC1CN2CCC1CC2 (stereo not given)	-0.0109%	
C=CCN1CC[C@]23c4c5ccc(O)c4O[C@H]2[C@@H](O)C=C[C@H]3[C@H]1C5	0.0328%	
C[C@@H]1[C@@H]2Cc3ccc(O)cc3[C@@]1(C)CCN2CCc1ccccc1	0.0227% [at 91.3 µM]	
Cc1ccc(N(SC(F)(Cl)Cl)S(=O)(=O)N(C)C)cc1	-0.0194% [at 91.3 µM]	
O=[N+]([O-])c1cc(I)c(O)c(I)c1	-0.067%	
CC(=O)Oc1ccc2c3c1O[C@H]1[C@@H](OC(C)=O)C=C[C@H]4[C@@H](C2)N(C)CC[C@@]341		inactive
CC(=O)[C@@]1(O)CC[C@H]2[C@@H]3CCC4=CC(=O)CC[C@]4(C)C3(F)[C@@H](O)C[C@@]21C (stereo not given in full)	0.0623%	
CC(C)(C)c1ccc(O)cc1		inactive
C[C@@H](N)C(=O)c1ccccc1	0.0289% [at 95.7 µM]	
O=C(C[C@@H]1NCCC[C@H]1O)Cn1cnc2cc(Br)c(Cl)cc2c1=O	-0.0048%	
C[C@@H]1[C@H](O)[C@@H](C)/C=C/C=C/CC/C=C/C=C/C=C/C=C/[C@H](O[C@H]2O[C@@H](C)[C@H](O)[C@@H](N)[C@H]2O)CC2O[C@](O)(C[C@@H](O)[C@H](O)CC[C@@H](O)C[C@@H](O)C[C@@H](O)CC(=O)O[C@H]1C)C[C@H](O)[C@H]2C(=O)O	0.0014%	
CC[N+](C)(CC)CCOC(=O)C(O)(c1ccccc1)c1ccccc1	-0.055%	
O.O.O.O=C([O-])C(O)C(O)C(=O)[O-].O=C([O-])C(O)C(O)C(=O)[O-].[K+].[K+].[Sb].[Sb] (stereo not given)	-0.0275%	
Cc1ccccc1-n1c(CF)nc2ccc(N)cc2c1=O	-0.0195%	
C[C@@H]([C@H](O)c1ccccc1)N(C)C	0.0746%	

SMILES	fluorescence, % of fluorescein control	Potency
Cc1ccccc1-n1c(C)nc2ccccc2c1=O		inactive
CCC(N)Cc1c[nH]c2ccccc12 (stereo not given)		inactive
OC(c1ccccc1)(c1ccccc1)C1CN2CCC1CC2 (stereo not given)	-0.0162%	
C[C@]12CC[C@@H]3c4ccc(OC(=O)N(CCCl)CCCl)cc4CC[C@H]3[C@@H]1CC[C@@H]2OP(=O)(O)O		inactive
CCCC(C)(COC(N)=O)COC(=O)NC1CC1 (stereo not given)	0.0521%	
C[C@]12CC[C@H]3[C@@H](CCC4=C(Cl)C(=O)CC[C@@]43C)[C@@H]1CC[C@@H]2O	0.0214%	
[H+].[H+].[Hg+2].[O-]B([O-])[O-].[c-]1ccccc1	0.0181%	
Cc1cccc(C(C)c2cnc[nH]2)c1C (stereo not given)	0.0083%	
c1ccccc1	-0.0164% [at 91.3 µM]	
CCNCC(O)c1cccc(O)c1 (stereo not given)	0.0336% [at 18.6 µM]	
O=c1ccc2cc(O[C@@H]3O[C@H](CO)[C@@H](O)[C@H](O)[C@H]3O)c(O)cc2o1	-0.0474% [at 18.6 µM]	
CCC1(c2cnc[nH]2)Cc2ccccc2C1		inactive
Clc1ccc(C(Cn2ccnc2)OCc2csc3c(Cl)cccc23)c(Cl)c1 (stereo not given)	0.0943% [at 18.6 µM]	
CN1c2ccccc2C(NCCCCCCC(=O)O)c2ccc(Cl)cc2S1(=O)=O (stereo not given)	0.141%	
CC1(C)S[C@@H]2[C@H](N)C(=O)N2[C@H]1C(=O)O	0.0413% [at 18.6 µM]	
S=C(S)N1CCNCC1	-0.0415%	
NCC[C@H](O)C(=O)N[C@@H]1C[C@H](N)[C@@H](O[C@H]2O[C@H](CN)[C@@H](O)[C@H](O)[C@H]2N)[C@H](O[C@@H]2O[C@H](CO)[C@@H](O)[C@H]2O)[C@H]1O	-0.131% [at 18.6 µM]	
O=C1C(I)=CC(=C(c2cc(I)c(O)c(I)c2)c2ccccc2C(=O)O)C=C1I		inactive
Oc1c(Cl)cc(Cl)cc1Cl		inactive
CC(=O)O[C@H]1C[C@H](O[C@H]2[C@@H](O)C[C@H](O[C@H]3[C@@H](O)C[C@H](OC4CC[C@@]5(C)[C@H](CC[C@@H]6[C@@H]5CC[C@]5(C)[C@@H](C7=CC(=O)OC7)CC[C@]65O)C4)O[C@@H]3C)O[C@@H]2C)O[C@H](C)[C@H]1O[C@@H]1O[C@H](CO)[C@@H](O)[C@H](O)[C@H]1O (stereo not given in full)	0.0556%	
